Experimental data from PubChem BioAssay (EPA / NIEHS).
Inconclusive results are not listed. Active and inactive are the calls of the source. Rule for the calls, unless noted: active = hit-call score of the fitted dose curve at least 0.9, where 1 is the maximum; inactive = score below 0.9.

How the values were obtained:
[1] = CCTE_Mundy_HCI_Cortical_Synap_Neur_Matur_NeuriteCount: CCTE's Synaptogenesis and Neurite Maturation Assay in rat cortical cells for Neurite Count, Mundy Lab (AID 2284222)
Procedure, shortened: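 In this multiplexed morphology readout, rat primary cortical neurons are fixed at DIV 12 following dosing at DIV 7 and stained for MAP2, synaptophysin and nuclei. High-content image analysis yields neurite count.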

[2] = CCTE_Mundy_HCI_hNP1_Pro_ResponderAvgInten: CCTE's Proliferation Assay in human neuroprogenitor cells, Mundy Lab (AID 2284224; active = hit-call score of the fitted dose curve at least 0.9, where 1 is the maximum;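 note: human neural progenitor cells hNP1 derived from WA09 embryonic stem cells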)
Procedure, shortened: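 Proliferation read as average intensity of BrdU-positive cells, imaged at 26.25 h post-dosing: chemical exposure started after 40–44 h culture, BrdU during final 4 h, paraformaldehyde fixation. Positive-direction fit relative to DMSO.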

[3] = BSK_BT_PBMCCytotoxicity: PBMC Cytotoxicity Assessment in the BioMAP Diversity Plus: BT Assay (AID 2284225); conditions: primary human B cells with PBMC;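 note: PBMC viability measured by Alamar Blue dye reduction fluorescence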
Procedure, shortened: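 Viability by Alamar Blue reduction (6 h, ex/em 546/580 nm) after 90 h culture of SEB/TSST-1-activated PBMC (20 ng/mL each) given compound 1 h before activation. DMSO served as baseline for curve fitting.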

[4] = read-out: Secreted IgG (sIgG), gene 3500; test: BSK_BT_sIgG: BioMAP Diversity Plus: BT Assay for Secreted IgG (sIgG) Biomarker Activity (AID 2284226); conditions: primary human B cells with PBMC
Procedure, shortened: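 Cells (B cells with peripheral blood mononuclear cells) are dosed, cultured 24 h, then supernatant IgG is measured by ELISA. DMSO serves as negative control; curves are fitted for signal increase.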

[5] = BSK_BT_Bcell_Proliferation: Viability Assessment in the BioMAP Diversity Plus: BT Assay for B cell Proliferation (AID 2284227); conditions: primary human B cells with PBMC
Procedure, shortened: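 Using a human primary B cell–PBMC co-culture, the assay measures total protein by sulforhodamine B absorbance as a gauge of proliferation after 72 h. Analysis followed the positive fitting direction with DMSO as baseline.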

[6] = read-out: Interleukin 6 (IL6), IL6 (gene 3569); test: BSK_BT_xIL6: BioMAP Diversity Plus: BT Assay for Interleukin 6 (IL6) Biomarker Activity (AID 2284228); conditions: primary human B cells with PBMC
Procedure, shortened: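 Readout: secreted IL-6 via Luminex xMAP multiplex, 24 h post-dosing. System: primary human B cells co-cultured with PBMC. Signal change scored relative to DMSO vehicle, positive fitting direction.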

[7] = read-out: Interleukin 17A (IL17A), IL17A (gene 3605); test: BSK_BT_xIL17A: BioMAP Diversity Plus: BT Assay for Interleukin 17A (IL17A) Biomarker Activity (AID 2284229); conditions: primary human B cells with PBMC
Procedure, shortened: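 Luminex xMAP readout of secreted IL-17A; human B cell + PBMC co-culture; 24 h post-dose; positive-direction fit vs DMSO negative control.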

Measured: AC50

CCOc1cc(Oc2ccc(C(F)(F)F)cc2Cl)ccc1[N+](=O)[O-]
active: [1] 16.6 µM | [2] 10.9 µM

COc1cnc(OC)n2nc(NS(=O)(=O)c3c(OCC(F)F)cccc3C(F)(F)F)nc12
not listed: [1] | [2]
inactive: all other assays above

COC(=O)N(OC)c1ccccc1COc1ccn(-c2ccc(Cl)cc2)n1
active: [1] 0.105 µM | [2] 81.5 µM
